High-throughput results (PubChem)
FBPA Giardia inh: blocks Giardia fructose-bisphosphate aldolase activity; A8B2U2; purified Giardia FBPA; Potency, µM (titrated, usually from 59.6 µM), most hits filed as inhibitors; 290,000 tested, 0.71% active; AID 2451; note: nearly all actives have a fitted effect of over 55% in size
Target sequence (A8B2U2 whole entry, looked up): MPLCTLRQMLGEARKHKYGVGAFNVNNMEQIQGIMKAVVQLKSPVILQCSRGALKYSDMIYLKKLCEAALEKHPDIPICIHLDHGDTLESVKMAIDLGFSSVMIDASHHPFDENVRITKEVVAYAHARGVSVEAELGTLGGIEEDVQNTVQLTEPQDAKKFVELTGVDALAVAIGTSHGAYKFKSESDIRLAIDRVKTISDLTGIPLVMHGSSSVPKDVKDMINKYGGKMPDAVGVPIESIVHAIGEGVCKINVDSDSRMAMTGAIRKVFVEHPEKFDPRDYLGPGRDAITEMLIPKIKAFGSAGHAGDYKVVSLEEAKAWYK
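Giardia FBPA (40 nM reagent) was preincubated 10 min at RT with compound (up to 57.5 uM final), then substrate plus GAPDH/TPI/NAD/arsenate coupling system with diaphorase/resazurin was added; resorufin fluorescence (525/598 nm) was read after 20 min.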
AmpC detergent: inhibitors of E. coli AmpC beta-lactamase with detergent. 370,000 tested, 0.041% active. Potency, µM (top dose mostly 114 µM), hits mostly inhibitors. P00811. AmpC hydrolysis of nitrocefin, absorbance 480 nm, 0.01% Triton; note: nearly all actives have a fitted effect of over 25% in size
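AmpC (5.3 nM in the dispensed reagent) in 20 mM phosphate pH 7.0 with 0.01% (detergent screen) or 0.0001% Triton X-100 was preincubated with compounds for 15 min at room temperature. Nitrocefin was then added from an 800 uM solution, and hydrolysis was followed at 480 nm.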
AmpC inh no detg: AmpC beta-lactamase inhibition without detergent | AmpC nitrocefin hydrolysis, absorbance 480 nm, 0.0001% Triton | Potency, µM (doses to about 57.1 µM), actives largely listed as inhibitors | 330,000 tested, 0.52% active; note: nearly all actives have a fitted effect of over 20% in size
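20 mM phosphate pH 7.0 + 0.01% (detergent screen) or 0.0001% Triton X-100; 5.3 nM AmpC reagent; cpd preinc 15 min RT; nitrocefin (800 uM stock) to start; A480 q20 s × 4 min; Activity was normalised to no-enzyme and no-compound control wells.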
Sm TGR inh: blocks Schistosoma mansoni thioredoxin glutathione reductase. Q962Y6. purified TGR, DTNB reduction, TNB absorbance 405 nm. Potency, µM (highest dose often 114 µM), hits mostly inhibitors. 360,000 tested, 3% active; note: nearly all actives have a fitted effect of over 60% in size
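First, TGR (20 nM dispensed) and NADPH were mixed with compound. Second, a 15 min room-temperature incubation followed. Third, further NADPH and then DTNB were added to start the reaction. Finally, TNB absorbance was monitored kinetically.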
A number is an active result; – = inactive; ? = inconclusive; · = no result shown; [ ] = remark or other dose. Sampled rows, rich in hits. Any-hit rate of the full collection: about 3.6%. Calls come from the whole dose curve; as a rule, active = well fitted curve in the direction sought with a large enough effect; inconclusive = small, poorly fitted or top-dose-only effect, or another doubt; inactive = no such curve, though single readings can be large; an effect the other way counts as inactive or inconclusive.

SMILES	FBPA Giardia inh	AmpC detergent	AmpC inh no detg	Sm TGR inh
CC(C)CCNc1nc2c(S(=O)(=O)c3ccc(Br)cc3)nnn2c2ccsc12	·	–	·	–
Cc1ccc2c(c1)C(=C(C#N)C#N)C(=O)N2CCN1CCOCC1	3.15µM	–	–	3.16µM
O=C(CNC(=O)c1ccc(Br)o1)Nc1ncccc1O	·	?	–	44.7µM
Cc1oc(C(=O)O)cc1CSCc1cc(C(=O)O)c(C)o1	–	–	–	44.7µM
COc1ccc(OCC#CCN2CCCCCC2)cc1	?	?	–	?
Cc1cccc2[nH]c3c(N4CC=C(c5ccc(F)cc5)CC4)ncnc3c12	–	–	–	–
CCCS(=O)(=O)c1c(S(=O)(=O)CCC)c2c(N)cccn2c1C(=O)c1ccc(F)cc1	?	–	–	22.4µM
O=[N+]([O-])c1cnc2ccccc2c1	–	?	–	–
O=C(NC1(O)C(=O)c2ccccc2C1=O)c1ccccc1	?	?	–	–
COc1cccc(CN2CC(C(=O)NCCOc3cccnc3)CCC2=O)c1 (stereo unspecified)	·	–	–	–
O=C(NNC(=S)NC(=O)c1ccco1)c1ccc(F)cc1	–	–	–	–
Cc1ccc2nc(NC(=O)CSc3nccn3Cc3ccc(F)cc3)sc2c1	·	–	·	–
COc1ccc(OCC#CCN2CC(C)OC(C)C2)cc1 (stereo unspecified)	?	?	–	7.08µM
COc1ccc(CC(=O)NNC(=O)c2c(-c3ccccc3Cl)noc2C)cc1OC	–	–	–	–
Cc1cc(C)c2c(=O)cc(CSCC(=O)Nc3ccccc3Cl)[nH]c2c1	·	–	·	–
COc1cccc2cc(S(=O)(=O)c3ccc(F)c(C)c3)c(=O)oc12	·	–	·	–
O=C(CCS(=O)(=O)c1ccccc1)Nc1ncc([N+](=O)[O-])s1	–	?	–	44.7µM
CC1CCc2sc(C(=O)N=Nc3c(O)[nH]c4ccccc34)cc2C1 (stereo unspecified)	–	–	–	–
CCCC(=O)NC(Oc1ccc(Cl)cc1Cl)C(Cl)(Cl)Cl (stereo unspecified)	–	–	–	31.6µM
CCCS(=O)(=O)c1c(S(=O)(=O)CCC)c2c(C)cccn2c1C(=O)OC	–	?	–	10µM
CSc1cccc(NC(=O)CN(C2CCCCC2)S(C)(=O)=O)c1	–	–	–	–
O=C(CCc1ccc(S(=O)(=O)NC2CCCCC2)cc1)NCc1ccccn1	–	–	–	35.5µM
COC1(NC(=O)c2ccccc2)C(C)=CC(=O)C=C1C	–	–	–	25.1µM
CC(C)Oc1cccc(C(=O)Nc2ccc(N3CCN(C)CC3)cc2)c1	–	–	–	39.8µM
CC[Si](CC)(CC)O[C@H]([C@@H](C)COCOC)[C@@H](C)COCc1ccc(OC)cc1	–	·	·	·
SMILES	FBPA Giardia inh	AmpC detergent	AmpC inh no detg	Sm TGR inh
O=[N+]([O-])c1ccccc1CCl	·	–	–	40µM
O=C(c1cc2nc(-c3ccc(Cl)cc3)cc(C(F)(F)F)n2n1)N1CCOCC1	–	–	–	–
Cn1cc(CN2CCC(N3CCNC(=O)CC3)CC2)c(-c2ccccc2F)n1	–	–	–	–
O=C(CN1C(=O)/C(=C/c2ccco2)SC1=S)Nc1ccc(O)c(C(=O)O)c1	·	–	–	14.1µM
O=C(CN1C(=O)/C(=C/c2ccco2)SC1=S)NC1CCS(=O)(=O)C1 (stereo unspecified)	?	?	–	20µM
N#CC1=C(N)Oc2cc(O)c(Cl)cc2C1c1cccnc1 (stereo unspecified)	–	–	–	31.6µM
N=c1c[n+](N2CCOCC2)[n-]o1	–	–	–	22.4µM
CCCCSc1nc(O)c(C2OC(=O)c3c2ccc(OC)c3OC)c(=O)n1-c1ccccc1 (stereo unspecified)	–	–	–	8.91µM
Cc1onc(-c2ccccc2)c1C(=O)OCC(=O)NCc1ccc(F)cc1	–	–	–	–
Cn1c(Cc2ccccc2)nnc1SCC(=O)N1CCCCC1	–	–	–	–
CCOC(=O)c1ccc(N2C(=O)CC(N3CC=C(c4ccc(F)cc4)CC3)C2=O)cc1 (stereo unspecified)	–	–	–	5.6µM
Cc1ccc(NC(=O)CCC(=O)N2Cc3ccccc3Oc3ncccc32)c(C)c1	·	–	·	–
Cc1ccc(-c2nn(-c3ccc(F)cc3)cc2C(=O)NCC2CCCO2)cc1 (stereo unspecified)	·	–	–	50µM
CC(C)(C)C(=O)Cn1ncc(Cl)c(Cl)c1=O	–	–	–	39.8µM
NC(=O)c1ccsc1NC(=O)c1nc(-c2ccccc2)n(-c2ccccc2)n1	–	–	4µM	–
CC(C(=O)Nc1ccc(C(=O)O)c(O)c1)N1C(=O)/C(=C\c2ccco2)SC1=S (stereo unspecified)	·	–	–	7.08µM
Clc1ccc(CSc2nnc(/C=C/c3ccccc3)o2)cc1	–	–	0.16µM	–
